Experimental findings from PubChem BioAssay (NCI) are described below.

Test systems include NCI-H23 lung; NCI-H226 lung; NCI-H322M lung; HOP-62 NSCLC; NCI-H460 lung; HOP-92 NSCLC; NCI-H522 lung; A549/ATCC NSCLC; 786-0 renal; DU-145 prostate; K-562 leukemia; MALME-3M melanoma; MDA-MB-231 breast; SF-268 CNS; SF-295 CNS; SF-539 CNS; UACC-257 melanoma; M14 melanoma; RXF 393 renal.
Holding throughout (assay): NCI-60 one-dose screen, 48 h (100 = growth as untreated, 0 = no growth, -100 = all killed)
Conditions in all cases: 10 µM unless noted

Compounds without any hit were thinned out: in the full panel of roughly 83,000, 20% have a hit.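 Results are percent growth after 48 hours of single-concentration exposure. 100 means growth as in untreated cells, lower positive values show inhibition; negative values down to -100 show cell death.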 A number with no mark means an inactive call. The source made the active and inactive calls. Rule for the calls: active = growth percent below 10; inactive = the rest.

With `COc1cc(NCCN(CC(C)C)C2CCCC2)c2ncccc2c1`, the growth was 81.1% in the assay on NCI-H23 lung; 92% in the assay on NCI-H226 lung; 118% in the assay with NCI-H322M lung; 82.9% with HOP-62 NSCLC; 95.7% with NCI-H460 lung; 95.9% in the assay with HOP-92 NSCLC. Also, the growth in the assay on NCI-H522 lung was 78.1%; with A549/ATCC NSCLC, 81.7%; in the assay with 786-0 renal it was 98.1%; in the assay on DU-145 prostate it was 104%; in the assay on K-562 leukemia, 99%; in the assay on MALME-3M melanoma it was 126%. Besides, the growth in the assay on MDA-MB-231 breast is 79%; in the assay on SF-268 CNS, 86%; in the assay with SF-295 CNS it was 94.1%; with SF-539 CNS it was 98.3%; in the assay on UACC-257 melanoma it was 91.5%; with M14 melanoma it was 102%.

Turning to `CCCC1C(C(=O)OCC)=C(N)Oc2cc(O)ccc21` (configuration not stated), the growth with NCI-H23 lung is 90.7%; in the assay on NCI-H226 lung, 78.9%; with NCI-H322M lung, 109%; in the assay with HOP-62 NSCLC, 76.7%; in the assay with NCI-H460 lung, 93.1%; in the assay with HOP-92 NSCLC, 74.8%. The growth with NCI-H522 lung is 77.2%; in the assay on A549/ATCC NSCLC it was 101%; with 786-0 renal, 95.1%; with DU-145 prostate, 103%; with K-562 leukemia, 85.6%; with MALME-3M melanoma, 98.8%. Moreover, the growth in the assay with MDA-MB-231 breast was 93.6%; in the assay on RXF 393 renal, 131%; in the assay with SF-268 CNS, 104%; in the assay with SF-295 CNS it was 102%; with SF-539 CNS it was 93.8%; in the assay on UACC-257 melanoma it was 104%. Besides, the growth with M14 melanoma was 90.5%.

In the case of `O=C(/C=C/c1ccc[nH]1)c1ccc(-n2ccc(C(F)(F)F)n2)cc1`, the growth is 90.1% in the assay on NCI-H23 lung; 91.5% in the assay with NCI-H226 lung; 72.4% in the assay on NCI-H322M lung; 104% with HOP-62 NSCLC; 99.1% with NCI-H460 lung; 96.3% in the assay on HOP-92 NSCLC. Also, the growth is -6.16% (active) in the assay with NCI-H522 lung; 50.6% in the assay on A549/ATCC NSCLC; 45.4% with 786-0 renal; 96.4% in the assay on DU-145 prostate; 68.1% in the assay on K-562 leukemia; 86% in the assay with MALME-3M melanoma. Besides, the growth in the assay on MDA-MB-231 breast is 22.7%; in the assay with RXF 393 renal it was 50%; in the assay on SF-268 CNS, 34.2%; in the assay with SF-295 CNS, 70.2%; in the assay on SF-539 CNS it was 14.3%; in the assay on UACC-257 melanoma, 96.7%. Also, in the assay on M14 melanoma, the growth is 94.5%.

Turning to `CCOC(=O)C1CC(=O)c2cc(OC)c(OC)cc2C1` (configuration not stated), the growth with NCI-H23 lung is 101%; with NCI-H226 lung it was 92.6%; in the assay with NCI-H322M lung, 123%; in the assay with HOP-62 NSCLC, 96%; in the assay on NCI-H460 lung, 110%; in the assay with HOP-92 NSCLC it was 84%. Moreover, the growth is 84.9% in the assay on NCI-H522 lung; 100% in the assay on A549/ATCC NSCLC; 96.2% in the assay on 786-0 renal; 111% with DU-145 prostate; 88% with K-562 leukemia; 132% in the assay with MALME-3M melanoma. The growth was 110% with MDA-MB-231 breast; 102% in the assay on SF-268 CNS; 98.1% with SF-295 CNS; 100% in the assay with SF-539 CNS; 87.7% in the assay on UACC-257 melanoma; 87.8% in the assay with M14 melanoma.

With `Cn1c(COC(=O)N2CCCCC2)nc2c(N3CCOCC3)nc(-c3ccccc3)nc21`, the growth with NCI-H23 lung is -75.9% (active); in the assay on NCI-H226 lung, -60.8% (active); with NCI-H322M lung, 37.4%; with HOP-62 NSCLC it was -31.3% (active); in the assay with NCI-H460 lung it was -55.9% (active); with HOP-92 NSCLC, -64.7% (active). Also, the growth in the assay on NCI-H522 lung was -53.2% (active); with A549/ATCC NSCLC, -39.7% (active); with 786-0 renal, -75.1% (active); with DU-145 prostate it was -87% (active); in the assay with K-562 leukemia it was 3.43% (active); in the assay with MALME-3M melanoma, -85.2% (active). Moreover, the growth in the assay with MDA-MB-231 breast is -71.6% (active); in the assay with SF-268 CNS, -78.5% (active); in the assay with SF-295 CNS it was 21.6%; in the assay on SF-539 CNS it was -91.9% (active); in the assay with UACC-257 melanoma, -76.3% (active); with M14 melanoma it was -59.8% (active).

Consider `O=C1CCCN1c1cccc2cccnc12`, for which the growth in the assay on NCI-H23 lung was 92.9%; in the assay with NCI-H226 lung it was 98.8%; in the assay on NCI-H322M lung it was 102%; in the assay with HOP-62 NSCLC it was 94.4%; with NCI-H460 lung, 102%; in the assay on HOP-92 NSCLC it was 103%. In addition, the growth was 96% in the assay on NCI-H522 lung; 99% with A549/ATCC NSCLC; 97.5% in the assay with 786-0 renal; 111% with DU-145 prostate; 96.4% with K-562 leukemia; 109% in the assay on MALME-3M melanoma. Further, the growth with MDA-MB-231 breast is 99%; in the assay with RXF 393 renal, 102%; with SF-268 CNS, 97.9%; in the assay with SF-295 CNS, 102%; in the assay on SF-539 CNS, 98.9%; in the assay with UACC-257 melanoma, 102%. In addition, the growth in the assay on M14 melanoma was 103%.

Regarding `COc1cccc(/C=C2\COc3ccc(-c4ccccc4)cc3C2=O)c1`, the growth in the assay with NCI-H23 lung was 44.9%; in the assay with NCI-H226 lung, 65.7%; in the assay on NCI-H322M lung, 45.4%; with HOP-62 NSCLC, -32.3% (active); in the assay on NCI-H460 lung it was -22.3% (active); in the assay with HOP-92 NSCLC, -3.57% (active). Besides, the growth in the assay on NCI-H522 lung was 25.2%; in the assay with A549/ATCC NSCLC it was 37%; in the assay with 786-0 renal, -45.4% (active); in the assay on DU-145 prostate it was -40.2% (active); in the assay with K-562 leukemia, -2.92% (active); in the assay with MALME-3M melanoma, 101%. Also, the growth in the assay on MDA-MB-231 breast is 32.3%; in the assay with SF-268 CNS, 4.23% (active); with SF-295 CNS, -44.8% (active); in the assay with SF-539 CNS it was -29.8% (active); with UACC-257 melanoma, 49.2%; with M14 melanoma, 23.6%.

On to `CN1CCN(CCCOc2ccc3ncnc(Nc4ccc(Oc5cccc(C(F)(F)F)c5)c(Cl)c4)c3c2)CC1`, for which the growth with NCI-H23 lung is 44.4%; in the assay on NCI-H226 lung it was 85.6%; in the assay with NCI-H322M lung it was 11.3%; with HOP-62 NSCLC it was 1.07% (active); in the assay with NCI-H460 lung it was -66.9% (active); in the assay on HOP-92 NSCLC it was 29.4%. Also, the growth was -3.31% (active) in the assay with NCI-H522 lung; 21.5% in the assay with A549/ATCC NSCLC; -81% (active) with 786-0 renal; -8.56% (active) in the assay on DU-145 prostate; -13.1% (active) in the assay on K-562 leukemia; -90.2% (active) with MALME-3M melanoma. The growth with MDA-MB-231 breast was -74.6% (active); in the assay on SF-268 CNS, 28.1%; in the assay with SF-295 CNS, -64.7% (active); with SF-539 CNS, -89.3% (active); in the assay with UACC-257 melanoma, -53.5% (active); in the assay on M14 melanoma, -62.8% (active).
